Measurements taken from PubChem BioAssay AID624086 (Broad Institute, 2012).
Activity calls are given as the source filed them.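 The calls were made as follows: active = fitted half-maximal effect concentration at or below the top concentration tested; inactive = the rest.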

Test: TCF/LEF luciferase signal increase in HEK293T – cell-based, firefly luciferase, dry powder, orthogonal assay for GSK3b inhibitor project, dose response (AID 624086)
Conditions: HEK293T TCF/LEF firefly luciferase reporter, 24 h; series mostly up to 26 µM

outcome, inactive:
COc1ccccc1C1C2=C(CC(C)(C)CC2=O)Nc2n[nH]c(-c3ccccc3)c21 (configuration not stated)
COc1ccccc1C1C2=C(CC(C)(C)CC2=O)Nc2n[nH]c(C(C)C)c21 (configuration not stated)
COc1ccccc1C1C2=C(CC3(CCCCC3)CC2=O)Nc2n[nH]c(C)c21 (configuration not stated)
Cc1[nH]nc2c1C(c1ccn[nH]1)C1=C(CC(C)(C)CC1=O)N2 (configuration not stated)
Cc1[nH]nc2c1C(c1ccc(Br)cn1)C1=C(CC(C)(C)CC1=O)N2 (configuration not stated)
Cc1[nH]nc2c1C(C)(c1ccccc1)C1=C(CC(C)(C)CC1=O)N2 (configuration not stated)
CC1(C)CC(=O)C2=C(C1)Nc1n[nH]c(C(F)(F)F)c1C2c1cc(F)ccc1OC(F)(F)F (configuration not stated)
Cc1[nH]nc2c1C(c1ccc(F)cc1Cl)C1=C(CC(C)(C)CC1=O)N2 (configuration not stated)
COc1ccccc1C1C(C(C)=O)=C(C)Nc2n[nH]c(C)c21 (configuration not stated)
Cc1[nH]nc2c1[C@@H](c1cccs1)C1=C(CC(C)(C)CC1=O)N2
COc1ccccc1C1C2=C(CCC(C)(C)C2=O)Nc2n[nH]c(C)c21 (configuration not stated)
Cc1[nH]nc2c1C(C1CC1)C1=C(CC(C)(C)CC1=O)N2 (configuration not stated)
O/N=C/c1cn(-c2ccccc2)nc1-c1ccc2c(c1)OCCO2
Cc1[nH]nc2c1C(c1ccc(Cl)cc1)C1=C(CC(C)(C)CC1=O)N2 (configuration not stated)
CC1(C)CC(=O)/C(=C\c2ccccc2C(F)(F)F)C(=Nc2cc(C(F)(F)F)[nH]n2)C1
Cc1[nH]nc2c1C(c1ccccn1)C1=C(CC(C)(C)CC1=O)N2 (configuration not stated)
CC(C)c1ccc(-c2nn(-c3ccccc3)cc2/C=N/O)cc1
Cc1[nH]nc2c1[C@H](c1ccccc1C(F)(F)F)C1=C(CC(C)(C)CC1=O)N2
Cc1[nH]nc2c1C(c1ccsc1)C1=C(CC(C)(C)CC1=O)N2 (configuration not stated)
Cc1[nH]nc2c1C(c1ccc(Cl)s1)C1=C(CC(C)(C)CC1=O)N2 (configuration not stated)
COc1ccc(-c2nn(-c3ccccc3)cc2/C=N/O)cc1OC
COc1cccc(-c2nn(-c3ccccc3)cc2/C=N/O)c1
Cc1[nH]nc2nc3c(c(-c4ccccc4)c12)C(=O)CC(C)(C)C3
Cc1[nH]nc2c1[C@H](c1cccs1)C1=C(CC(C)(C)CC1=O)N2
Cc1ccc(C2C3=C(CC(C)(C)CC3=O)Nc3n[nH]c(C)c32)cc1 (configuration not stated)
Cc1[nH]nc2c1C(c1cccs1)C1C(=O)CC(C)(C)CC1=N2 (configuration not stated)
Cc1[nH]nc2c1C(C1CCCCC1)C1=C(CC(C)(C)CC1=O)N2 (configuration not stated)
Cc1[nH]nc2c1C(c1cccnc1)C1=C(CC(C)(C)CC1=O)N2 (configuration not stated)
Cc1[nH]nc2c1C(c1ccc(F)cc1)C1=C(CC(C)(C)CC1=O)N2 (configuration not stated)
Cc1cccc(C2C3=C(CC(C)(C)CC3=O)Nc3n[nH]c(C)c32)c1 (configuration not stated)
COc1ccccc1/C=C1\C(=O)CC(C)(C)CC1=Nc1cc(C(F)(F)F)[nH]n1
CC1(C)CC(=O)C2=C(C1)Nc1n[nH]c(C(F)(F)F)c1C2c1ccc(F)cc1C(F)(F)F (configuration not stated)
